In PubChem BioAssay (NCATS):
Records with an inconclusive call do not appear. Unmarked numbers belong to inactive results. Calls follow the shape of the dose curve; as a rule, active = well fitted inhibition curve with a large enough effect; inconclusive = small, poorly fitted or top-dose-only effect; inactive = flat fitted curve, though single readings scatter. Where a SMILES comes first, the peptide text is derived from it. Bridges are numbered along the chain shown (N, C = ends). [ ]: non-standard residue; d: D form. hArg = N=C(N)NCCCC[C@H](N)C(=O)O; Mpa = O=C(O)CCS

Test system: CP252
Assay: qHTS profiling for inhibitors of Plasmodium falciparum proliferation (AID 504749);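 also: 0% = DMSO vehicle and full inhibition = artemisinin control; nearly all actives have a fitted effect of over 60% in size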
Conditions: P. falciparum in erythrocytes, SYBR Green DNA, 72 h; series mostly up to 28.7 µM; activity, negative = inhibition: at the top concentration
Procedure, shortened: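 In a 72 h erythrocytic culture (37 C, humidified, 5% CO2) at 2.5% hematocrit and 0.3% starting parasitemia, compounds were tested; SYBR Green I in detergent lysis buffer stained parasite DNA overnight.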

SMILES	activity, negative = inhibition
O=C(Cn1ccnc1[N+](=O)[O-])NCCO	-1.15%
Cc1c(C)c2c(c(C)c1OC(=O)c1cccnc1)CC[C@@](C)(CCC[C@H](C)CCC[C@H](C)CCCC(C)C)O2	5.57%
COc1ccc2cc(CCC(C)=O)ccc2c1	-0.0145% [at 12.8 µM]
CN(C/C=C/C#CC(C)(C)C)Cc1cccc2ccccc12	-0.193%
CCN(CC)CCc1nc(-c2ccccc2)no1	-16.6% [at 12.8 µM]
COc1nccnc1NS(=O)(=O)c1ccc(N)cc1	0.114%
Cn1c([N+](=O)[O-])cnc1COC(N)=O	7.96%
COC(=O)c1ccc(O)cc1	6.11%
CC[N+](CC)(CC(=O)Nc1c(C)cccc1C)Cc1ccccc1	-3.05%
CC1CCN(CCCC(=O)c2ccc(F)cc2)CC1	-8.04%
COc1ccccc1OC(=O)Oc1ccccc1OC	0.0965%
CN1CCCN=C1COC(=O)C(O)(c1ccccc1)C1CCCCC1 (stereo not drawn)	-5.5%
O=C(/C=C/c1ccccc1)OCc1ccccc1	-2.66%
Cc1c(Cn2ccnc2)c2ccccc2n1CCC(=O)O	-3.32%
NC(=O)[C@@H]1CSSCCC(=O)N[C@@H](CCCCN=C(N)N)C(=O)NCC(=O)N[C@@H](CC(=O)O)C(=O)N[C@@H](Cc2c[nH]c3ccccc23)C(=O)N2CCC[C@H]2C(=O)N1 ([Mpa][hArg]GDWPC-NH2; disulfide 1-7)	3.35%
N[C@@H](Cc1ccc(O)cc1)C(=O)O	8.8%
CC1CCc2cc(F)cc3c(=O)c(C(=O)O)cn1c23 (stereo not drawn)	3.08%
C[C@@H]1O[C@@H](OC[C@H]2O[C@@H](Oc3c(-c4ccc(O)c(O)c4)oc4cc(O)cc(O)c4c3=O)[C@H](O)[C@@H](O)[C@@H]2O)[C@H](O)[C@H](O)[C@H]1O	-1.81%
